This passage reports composite z-score results from PubChem BioAssay.

In this experiment the target is Neurogenic locus notch homolog protein 2 (Homo sapiens) (UniProt Q04721). Put plainly: small molecules binding Notch2 protein – biochemical, small-molecule microarray, 635 nm fluorescence, stem cell growth factors, primary screen (AID 1073). Particulars: higher = more signal.
Chain of Neurogenic locus notch homolog protein 2 (Homo sapiens) (Q04721 whole entry, looked up): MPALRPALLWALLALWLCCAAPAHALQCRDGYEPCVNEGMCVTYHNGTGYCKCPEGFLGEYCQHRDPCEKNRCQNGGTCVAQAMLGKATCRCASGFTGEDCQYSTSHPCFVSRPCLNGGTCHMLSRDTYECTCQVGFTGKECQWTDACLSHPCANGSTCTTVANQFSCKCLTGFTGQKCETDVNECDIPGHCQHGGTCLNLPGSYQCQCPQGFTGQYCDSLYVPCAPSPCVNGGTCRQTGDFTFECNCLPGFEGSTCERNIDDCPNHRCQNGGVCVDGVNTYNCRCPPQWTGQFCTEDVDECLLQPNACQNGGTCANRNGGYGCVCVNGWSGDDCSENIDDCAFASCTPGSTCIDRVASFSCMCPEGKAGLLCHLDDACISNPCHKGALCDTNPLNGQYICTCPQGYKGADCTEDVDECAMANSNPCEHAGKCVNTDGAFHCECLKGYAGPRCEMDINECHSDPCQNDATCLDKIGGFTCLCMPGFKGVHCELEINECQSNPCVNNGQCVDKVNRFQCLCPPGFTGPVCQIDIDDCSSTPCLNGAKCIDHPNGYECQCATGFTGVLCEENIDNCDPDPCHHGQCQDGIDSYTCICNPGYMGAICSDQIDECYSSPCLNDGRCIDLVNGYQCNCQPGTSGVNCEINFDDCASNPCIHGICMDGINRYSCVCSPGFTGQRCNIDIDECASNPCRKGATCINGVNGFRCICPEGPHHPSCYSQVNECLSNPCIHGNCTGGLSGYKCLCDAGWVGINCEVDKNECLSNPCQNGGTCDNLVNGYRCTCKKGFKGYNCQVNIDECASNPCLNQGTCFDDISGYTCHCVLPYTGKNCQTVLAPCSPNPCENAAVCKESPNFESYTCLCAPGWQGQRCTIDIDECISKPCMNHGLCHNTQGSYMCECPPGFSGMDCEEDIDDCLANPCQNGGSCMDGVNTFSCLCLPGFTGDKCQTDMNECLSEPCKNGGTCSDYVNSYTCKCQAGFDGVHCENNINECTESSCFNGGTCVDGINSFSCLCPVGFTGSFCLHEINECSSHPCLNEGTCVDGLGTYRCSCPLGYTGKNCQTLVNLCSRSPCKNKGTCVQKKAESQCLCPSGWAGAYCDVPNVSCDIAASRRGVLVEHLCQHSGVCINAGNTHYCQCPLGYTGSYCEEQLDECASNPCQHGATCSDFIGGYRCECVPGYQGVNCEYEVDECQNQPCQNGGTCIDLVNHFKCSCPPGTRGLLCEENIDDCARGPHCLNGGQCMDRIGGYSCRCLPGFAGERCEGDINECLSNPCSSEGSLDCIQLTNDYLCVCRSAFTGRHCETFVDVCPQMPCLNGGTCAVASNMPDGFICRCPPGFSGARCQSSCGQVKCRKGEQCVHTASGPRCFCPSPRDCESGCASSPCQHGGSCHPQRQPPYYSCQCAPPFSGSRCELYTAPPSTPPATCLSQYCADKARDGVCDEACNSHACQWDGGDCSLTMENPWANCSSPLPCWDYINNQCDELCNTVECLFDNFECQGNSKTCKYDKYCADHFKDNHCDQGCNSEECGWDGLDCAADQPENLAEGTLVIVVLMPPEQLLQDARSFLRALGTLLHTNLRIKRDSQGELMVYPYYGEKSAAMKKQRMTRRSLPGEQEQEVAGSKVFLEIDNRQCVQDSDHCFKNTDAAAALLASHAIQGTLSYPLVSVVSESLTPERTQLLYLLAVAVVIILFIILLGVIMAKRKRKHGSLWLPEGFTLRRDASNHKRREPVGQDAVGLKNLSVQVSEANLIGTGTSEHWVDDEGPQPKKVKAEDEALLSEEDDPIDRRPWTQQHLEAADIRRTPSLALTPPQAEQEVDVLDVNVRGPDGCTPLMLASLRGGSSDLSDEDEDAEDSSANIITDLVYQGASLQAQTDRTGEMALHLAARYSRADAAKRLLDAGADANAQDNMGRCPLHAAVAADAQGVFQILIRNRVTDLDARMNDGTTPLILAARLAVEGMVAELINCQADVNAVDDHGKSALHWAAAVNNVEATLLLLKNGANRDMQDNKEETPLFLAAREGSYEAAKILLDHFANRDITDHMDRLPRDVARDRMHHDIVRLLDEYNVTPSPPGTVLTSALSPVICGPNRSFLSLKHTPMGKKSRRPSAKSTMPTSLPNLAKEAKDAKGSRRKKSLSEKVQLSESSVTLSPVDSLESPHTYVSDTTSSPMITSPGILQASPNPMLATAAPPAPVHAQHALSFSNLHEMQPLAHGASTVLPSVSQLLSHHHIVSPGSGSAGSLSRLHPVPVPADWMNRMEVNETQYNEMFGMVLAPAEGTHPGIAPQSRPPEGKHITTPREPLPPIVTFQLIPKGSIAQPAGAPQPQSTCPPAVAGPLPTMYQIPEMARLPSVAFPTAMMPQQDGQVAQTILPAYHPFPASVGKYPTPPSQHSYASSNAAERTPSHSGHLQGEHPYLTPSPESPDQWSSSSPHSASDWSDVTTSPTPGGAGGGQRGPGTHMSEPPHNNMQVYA
For `COCCOC(=O)N1C(=O)[C@@]2(c3cc(C#CCNC(N)=O)ccc31)[C@H](C(N)=O)[C@H]1C(=O)O[C@H](c3ccccc3)[C@H](c3ccccc3)N1[C@@H]2c1ccc(O)cc1`, the composite z-score was -0.148.

Turning to `C=C1C(=O)C=C2CN(C(=O)c3ccccc3)[C@@](Cc3ccc(F)cc3)(C(=O)OC)[C@@H]12`, the composite z-score came to 1.71.

Regarding `CC(C)(C)OC(=O)N1[C@@H](C=C(Br)Br)COC1(C)C`, the composite z-score came to 0.519.

In the case of `O=C1C[C@@](C(=O)NCC(F)(F)F)(c2ccc([N+](=O)[O-])cc2)[C@@H](c2ccc(CO)cc2I)N1CC12CC3CC(CC(C3)C1)C2`, the composite z-score amounted to 0.729.

As to `Cc1cccc([C@H]2C[C@H]3C(Br)=C[C@@]2(CO)C(=O)[C@]32CO2)c1`, the composite z-score is -0.368.

Compound `COC(=O)C(CC#Cc1ccc2c(c1)[C@]1(C(=O)N2)[C@H](c2ccccc2OCCO)N2[C@H](c3ccccc3)[C@H](c3ccccc3)OC(=O)[C@H]2[C@@H]1C(=O)N1CCN(c2ncccn2)CC1)C(=O)OC` gave a composite z-score of 0.852.

As to `O=C1NC(=O)C2C1C=CC(C(O)c1ccc(F)cc1)N2Nc1ccc(Cl)cc1Cl` (stereo not given), the composite z-score stood at 0.916.

In turn, `C=CCOC(=O)[C@@H]1[C@H]2C(=O)O[C@H](c3ccccc3)[C@H](c3ccccc3)N2[C@H](c2ccc(OCCOC(=O)[C@@H]3C[C@@H]4C(=O)N[C@@H](CC(C)C)C(=O)N4[C@@H]3c3ccc(O)cc3)cc2)[C@@]12C(=O)Nc1ccc(I)cc12` showed a composite z-score of 0.853.

Regarding `COC(=O)c1ccc(OC)c(/C=C\CC(OC(=O)c2ccncc2)c2ccccc2)c1` (stereo not given), the composite z-score stood at 0.481.

As for `COC(=O)[C@@]1(Cc2ccc(F)cc2)[C@H]2c3cc(C(=O)N4CCCC4)n(CCSCCO)c3C[C@H]2CN1C(=O)c1ccccc1`, the composite z-score came to 1.53.
